Experiment [1] is described as follows: qHTS assay to identify small molecule agonists of the estrogen receptor alpha (ER-alpha) signaling pathway in the presence of an antagonist - cell viability counter screen (AID 1259386).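 Further: series mostly up to about 92 µM; cells exposed to compounds for 22 h at 37 °C before the viability read; nearly all actives have a fitted effect of over 30% in size.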 In outline:
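Read-out: CellTiter-Fluor fluorescence after 1hr reagent incubation, measured in the same wells as the luciferase readout. VM7Luc4E2 cells were exposed to 15 compound concentrations with 10.0nM ICI-182,780 for 22hr at 37C.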

Experiment [2] deals with Progesterone receptor (Homo sapiens) (UniProt P06401). Briefly: qHTS assay to identify small molecule agonists of the progesterone receptor (PR) signaling pathway (AID 1346784; calls by dose curve; further: nearly all actives have a fitted effect of over 30% in size). In outline: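 PR-UAS-bla HEK 293T cells carrying a UAS-driven beta-lactamase reporter were seeded in medium with 2% charcoal-stripped FBS, preincubated 6 hr at 37C, then exposed to compounds in DMSO for 16 hr; agonism was read by LiveBLAzer B/G FRET fluorescence.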
Chain of Progesterone receptor (Homo sapiens) (P06401 whole entry, looked up): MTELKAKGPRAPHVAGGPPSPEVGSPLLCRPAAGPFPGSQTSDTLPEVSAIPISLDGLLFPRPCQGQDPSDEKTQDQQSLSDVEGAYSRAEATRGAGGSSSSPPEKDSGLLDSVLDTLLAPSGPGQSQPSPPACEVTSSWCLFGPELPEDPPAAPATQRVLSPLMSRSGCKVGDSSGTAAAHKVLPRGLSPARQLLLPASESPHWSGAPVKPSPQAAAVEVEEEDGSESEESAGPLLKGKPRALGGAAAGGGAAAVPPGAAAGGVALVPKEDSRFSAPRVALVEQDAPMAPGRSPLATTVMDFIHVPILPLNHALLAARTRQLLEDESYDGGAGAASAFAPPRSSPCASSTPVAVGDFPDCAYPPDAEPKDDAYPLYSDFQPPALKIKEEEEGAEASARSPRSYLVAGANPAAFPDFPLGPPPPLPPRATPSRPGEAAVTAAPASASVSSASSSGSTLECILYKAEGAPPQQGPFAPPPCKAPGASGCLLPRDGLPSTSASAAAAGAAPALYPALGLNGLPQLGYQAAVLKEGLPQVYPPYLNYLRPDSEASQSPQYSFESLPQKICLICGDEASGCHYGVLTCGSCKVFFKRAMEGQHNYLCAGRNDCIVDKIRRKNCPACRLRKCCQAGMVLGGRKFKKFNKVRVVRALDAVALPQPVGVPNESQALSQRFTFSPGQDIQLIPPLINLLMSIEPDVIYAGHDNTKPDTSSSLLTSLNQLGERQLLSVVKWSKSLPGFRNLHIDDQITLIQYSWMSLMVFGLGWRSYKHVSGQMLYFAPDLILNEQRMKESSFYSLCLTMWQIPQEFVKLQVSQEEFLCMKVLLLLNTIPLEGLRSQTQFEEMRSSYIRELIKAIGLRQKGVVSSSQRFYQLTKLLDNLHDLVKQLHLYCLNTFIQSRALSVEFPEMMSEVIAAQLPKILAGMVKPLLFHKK

Experiment [3] has the same target. Briefly: qHTS assay to identify small molecule antagonists of the progesterone receptor (PR) signaling pathway (AID 1346795; active means well fitted inhibition curve with a large enough effect in the signal ratio in the repeat runs, not every such curve was filed as active; the % refers to the signal ratio). In outline:
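PR-UAS-bla HEK293T cells carrying a UAS-driven beta-lactamase reporter were plated in medium with 2% charcoal-stripped FBS and rested 6 hr at 37C. Compounds were added with 1 nM R5020 (final) for 16 hr, then FRET substrate loaded 2 hr at room temperature.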

Experiment [4] is described as follows: qHTS assay to identify small molecule antagonists of the progesterone receptor (PR) signaling pathway - cell viability counter screen (AID 1346798). Further: series mostly up to about 92 µM; nearly all actives have a fitted effect of over 50% in size. In outline: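 PR-UAS-bla HEK293T cells in medium with 2% charcoal-stripped FBS were treated with compounds plus R5020 for 16 hr at 37C. Cell viability was then read by CellTiter-Glo luminescence after 30 min at room temperature in the same wells.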

A short description of experiment [5]: qHTS assay to identify small molecule antagonists of the TGF-beta/Smad signaling pathway - cell viability counter screen (AID 1346824). Further: nearly all actives have a fitted effect of over 50% in size. In outline:
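Cytotoxicity counter-screen run in the same wells as the beta-lactamase Smad reporter read: CellTiter-Glo luminescence after 30 min at room temperature. HEK 293T SBE-bla cells had 5 hr compound exposure at 37 C with TGF-beta1 (0.25 ng/mL stock).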

Experiment [6] is described as follows: qHTS assay to identify small molecule agonists of the TGF-beta/Smad signaling pathway - cell viability counter screen (AID 1346829). Further: top concentration of the series differs between compounds; nearly all actives have a fitted effect of over 45% in size. In outline:
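SBE-bla HEK 293T cells plated overnight, compound exposure 5 hr at 37 C. Viability read in the same wells by CellTiter-Glo luminescence after 30 min at room temperature, following the beta-lactamase read.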

The nature of experiment [7]: qHTS assay to identify small molecule agonists of the TGF-beta/Smad signaling pathway (AID 1346859; active means well fitted activation curve with a large enough effect in the signal ratio in the repeat runs, not every such curve was filed as active; the % refers to the signal ratio; further: series mostly up to about 77 µM). In outline: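 HEK 293T cells stably carrying a beta-lactamase reporter driven by the Smad binding element were seeded overnight, exposed to DMSO-dissolved compounds for 5 hr at 37 C, 5% CO2, then loaded with FRET substrate for 2 hr at room temperature.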
In experiment [8] the target is Thyrotropin-releasing hormone receptor (Homo sapiens) (UniProt P34981). Kind of experiment: qHTS assay to identify small molecule antagonists of the thyrotropin-releasing hormone receptor (TRHR) signaling pathway (AID 1346877; active means well fitted inhibition curve with a large enough effect in the repeat runs, not every such curve was filed as active; further: series mostly up to about 51 µM). In outline: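 HEK293/TRHR cells, 18 h, 37 °C; Ca2+ dye 2 h; cpd 5 min RT; TRH 1 nM final; fluorescence read 3 min, 1 s intervals; 15 concs, triplicate.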
Chain of Thyrotropin-releasing hormone receptor (Homo sapiens) (P34981 whole entry, looked up): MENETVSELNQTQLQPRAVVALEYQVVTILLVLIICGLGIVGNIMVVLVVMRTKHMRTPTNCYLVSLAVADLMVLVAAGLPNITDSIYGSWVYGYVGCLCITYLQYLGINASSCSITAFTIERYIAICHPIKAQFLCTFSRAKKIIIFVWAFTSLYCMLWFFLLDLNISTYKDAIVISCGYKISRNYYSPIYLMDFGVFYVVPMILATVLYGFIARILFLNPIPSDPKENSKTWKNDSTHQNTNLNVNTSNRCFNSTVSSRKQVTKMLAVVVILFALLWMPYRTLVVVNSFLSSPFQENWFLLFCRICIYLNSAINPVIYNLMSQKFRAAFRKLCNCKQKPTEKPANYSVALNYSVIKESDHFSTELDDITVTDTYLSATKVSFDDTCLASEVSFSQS

Experiment [9] has the same target. Briefly: qHTS assay to identify small molecule agonists of the thyrotropin-releasing hormone receptor (TRHR) signaling pathway (AID 1346891; calls by dose curve; further: series mostly up to about 58 µM). In outline: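 TRHR-expressing HEK293 cells were plated 18 h at 37 °C/5% CO2, loaded with calcium dye 2 h at 37 °C, then given compound in DMSO; fluorescence was read kinetically for 3 min at 1 s intervals.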
Experiment [10] can be described thus: Human pregnane X receptor (PXR) small molecule agonists, qHTS cell viability counter screen (AID 1346977). Further: nearly all actives have a fitted effect of over 50% in size. In outline: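 PXR-Luc HepG2 cells in medium with 5% charcoal-stripped FBS were pre-incubated 5hr, then exposed to compounds for 24hr at 37C. Viability was read in the same wells by CellTiter-Fluor fluorescence, reagent added after 23hr with a 1hr incubation.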

A short description of experiment [11]: Caspase-3/7 induction in HepG2 cells by small molecules, qHTS assay (AID 1346978). Further: nearly all actives have a fitted effect of over 15% in size. In outline:
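Caspase-3/7 induction was measured by Caspase-Glo 3/7 luminescence (30 min, room temperature) after a 17 hr compound exposure of wild-type HepG2 cells seeded at 2,000 per well and pre-incubated 5 hr.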

A short description of experiment [12]: Caspase-3/7 induction in CHO-K1 cells by small molecules, qHTS cell viability counter screen (AID 1346979). Further: nearly all actives have a fitted effect of over 35% in size. In outline:
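Wild-type CHO-K1 cells were seeded at 1,500 per well, rested 5hr at 37 C, then exposed to compounds in DMSO. After 16hr, CellTiter-Fluor reagent was added and fluorescence read 1hr later as the viability measure.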

Experiment [13] can be described thus: Caspase-3/7 induction in CHO-K1 cells by small molecules, qHTS assay (AID 1346980). Further: nearly all actives have a fitted effect of over 15% in size. In outline:
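Luminescent Caspase-Glo 3/7 read (30min, room temperature) quantified apoptosis induction. Cells were wild-type CHO-K1, treated with compound for 17hr at 37 C and 5% CO2.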

Experiment [14] is described as follows: Caspase-3/7 induction in HepG2 cells by small molecules, qHTS cell viability counter screen (AID 1346981). Further: series mostly up to about 92 µM; nearly all actives have a fitted effect of over 30% in size. In outline:
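Fluorescence read-out of live-cell protease activity (CellTiter-Fluor) after 1 hr with reagent. This was measured in the same wells as the caspase-3/7 luminescence, on HepG2 cells exposed to DMSO-dissolved compounds for 16 hr at 37 C.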

Experiment [15] deals with Cytochrome P450 2D6 (Homo sapiens) (UniProt P10635). Kind of experiment: Cytochrome P450 Family 2 Subfamily D Member 6 (CYP2D6) small molecule antagonists: luciferase reporter qHTS assay (AID 1671196). Further: nearly all actives have a fitted effect of over 50% in size. Further: potency means the concentration at half of the fitted maximal effect. In outline: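 Luminogenic proluciferin substrate, CYP2D6 enzyme; 10 min RT preincubation with compound, NADPH regeneration system added, 1 h RT. Stop/detection reagent, 20 min RT, luminescence read (RLU). Signal proportional to CYP activity.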
Chain of Cytochrome P450 2D6 (Homo sapiens) (P10635 whole entry, looked up): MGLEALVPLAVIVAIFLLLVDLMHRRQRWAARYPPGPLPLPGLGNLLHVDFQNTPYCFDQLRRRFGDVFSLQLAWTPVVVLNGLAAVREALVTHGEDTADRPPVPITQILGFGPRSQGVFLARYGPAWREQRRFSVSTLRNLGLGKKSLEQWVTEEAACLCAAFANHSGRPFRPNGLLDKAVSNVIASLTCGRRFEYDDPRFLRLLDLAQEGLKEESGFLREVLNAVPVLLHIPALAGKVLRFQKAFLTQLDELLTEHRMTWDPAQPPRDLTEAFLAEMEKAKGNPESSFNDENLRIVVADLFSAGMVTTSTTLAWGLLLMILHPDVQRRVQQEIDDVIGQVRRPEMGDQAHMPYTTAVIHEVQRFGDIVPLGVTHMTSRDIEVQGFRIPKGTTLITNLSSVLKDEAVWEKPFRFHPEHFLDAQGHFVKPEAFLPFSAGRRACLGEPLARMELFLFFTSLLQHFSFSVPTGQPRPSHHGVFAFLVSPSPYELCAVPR

Experiment [16] addresses Nuclear receptor subfamily 1 group I member 2 (Homo sapiens) (UniProt O75469). Kind of experiment: Human pregnane X receptor (PXR) small molecule agonists, qHTS assay (AID 1346982). Further: nearly all actives have a fitted effect of over 35% in size. Further: potency means the concentration at half of the fitted maximal effect. In outline: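 HepG2 PXR-Luc reporter line, 5% charcoal-stripped FBS; 5 hr pre-incubation, compound (DMSO) 24 hr at 37 C/5% CO2; ONE-Glo 30 min RT; luminescence read-out.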
The nature of experiment [17]: qHTS assay to identify small molecule agonists of the progesterone receptor (PR) signaling pathway - cell viability counter screen (AID 1346799; calls by dose curve; further: nearly all actives have a fitted effect of over 45% in size). In outline: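 PR-UAS-bla HEK293T cells, 3,000 per well in medium with 2% charcoal-stripped FBS, were preincubated 6 hr at 37C, then exposed to compounds for 16 hr; viability was read as CellTiter-Glo luminescence after 30 min at room temperature.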

“And” between values parts separate entries of the source, which are not always exact repeats. Equal entries are not always repeated. Results filed as inconclusive are left out. Where a structure was tested more than once in an assay, its records may differ in their call. The source made the active and inactive calls. Unless noted, the call rests on the fitted dose curve; in most records, active means well fitted curve in the direction sought with a large enough effect in the repeat runs; inconclusive means weak or mixed curves; inactive means no such curve, though single readings can be large; an effect the other way counts as inactive or inconclusive.

Chain of Nuclear receptor subfamily 1 group I member 2 (Homo sapiens) (O75469 whole entry, looked up): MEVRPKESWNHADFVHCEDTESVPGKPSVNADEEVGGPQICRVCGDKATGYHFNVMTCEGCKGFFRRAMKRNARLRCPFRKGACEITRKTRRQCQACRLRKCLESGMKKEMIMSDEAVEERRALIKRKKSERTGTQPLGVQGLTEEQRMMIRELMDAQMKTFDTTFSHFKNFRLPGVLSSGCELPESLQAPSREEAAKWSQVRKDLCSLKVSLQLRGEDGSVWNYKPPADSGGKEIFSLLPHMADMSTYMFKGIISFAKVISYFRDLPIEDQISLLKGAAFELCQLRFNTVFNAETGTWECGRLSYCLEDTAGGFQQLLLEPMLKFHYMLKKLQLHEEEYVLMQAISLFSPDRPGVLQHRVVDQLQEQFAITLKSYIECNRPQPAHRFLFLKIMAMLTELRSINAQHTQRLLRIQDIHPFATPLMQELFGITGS

`CCCCCCCCCCO`: the Potency entry in [1], in [2], in [3], in [10], in [11] and in [12] was “inactive” in each case. Besides, the Potency result in experiment [14] and in experiment [15] was “inactive” throughout. Further, the call in [4], in [5], in [6], in experiment [7], in experiment [8] and in experiment [9] was inactive. Further, the call in experiment [13] was inactive.

`COCCCN`: the Potency result in experiment [1], in [2], in experiment [3], in experiment [10], in [11] and in [12] was “inactive” each time. Besides, the Potency result in [14], in experiment [16] and in experiment [15] was “inactive” in each case. For the same compound, the outcome in experiment [4], in [5], in [7], in [8], in experiment [9] and in experiment [13] was inactive.

With `CN(C)c1ccc(Cc2ccc(N(C)C)cc2)cc1`, the Potency entry in [1], in experiment [2], in [3], in experiment [10], in [11] and in experiment [14] was “inactive” in each case. In addition, the outcome in experiment [4], in experiment [5], in [7], in experiment [8], in experiment [9] and in experiment [13] was inactive. The Potency was 30.8 µM (active) and 43.3 µM (active) in experiment [16]; 40.1 µM (active) in experiment [15].

In the case of `COc1ccc(N)c(C)c1`, the Potency result in [1], in [2], in experiment [3], in experiment [10], in experiment [11] and in experiment [12] was “inactive” each time. Further, the Potency result in [14] and in experiment [16] was “inactive” each time. For the same compound, the compound was called inactive in [4], in [17], in experiment [5], in [7] and in [13]. Further, in experiment [15], the Potency is 8.9 µM (active) and 31.7 µM (active).

With `CC(O)CC(C)(C)O` (stereo not drawn), the Potency entry in experiment [1], in experiment [2], in experiment [3], in experiment [10], in experiment [11] and in experiment [12] was “inactive” in each case. In addition, the Potency result in [14], in [16] and in experiment [15] was “inactive” throughout. Also, the result in experiment [4], in experiment [17], in experiment [5], in experiment [7], in [9] and in [13] was inactive.

Consider `NCCNCCN`, for which the Potency entry in [1], in experiment [2], in experiment [3], in experiment [10], in [11] and in experiment [12] was “inactive” in each case. Besides, in [14], the Potency result was “inactive”. In addition, the compound was called inactive in experiment [4], in [5], in experiment [7], in experiment [8], in experiment [9] and in [13]. The Potency in [15] was 63.5 µM (active).

Turning to `CC(C)OC(=O)COc1ccc(Cl)cc1Cl`, the Potency result in [1], in experiment [2], in [3], in experiment [10], in [12] and in [14] was “inactive” throughout. In addition, the Potency entry in experiment [16] is “inactive”. Moreover, the call in experiment [4], in experiment [17], in experiment [5], in experiment [6], in [7] and in [13] was inactive.

Take `O=C(O)/C=C/C(=O)O`: the Potency entry in experiment [1], in experiment [2], in experiment [3], in experiment [10], in experiment [11] and in experiment [12] was “inactive” throughout. The Potency result in experiment [14] is “inactive”. For the same compound, the outcome in experiment [4], in experiment [5], in experiment [6], in experiment [7], in experiment [8] and in [9] was inactive. In addition, the call in experiment [13] was inactive. Further, the Potency in [15] is 37.6 µM (active) and inactive.

Consider `Nc1nc(N)nc(-c2ccccc2)n1`, for which the Potency entry in [1], in experiment [2], in experiment [3], in experiment [10], in [12] and in experiment [14] was “inactive” each time. The Potency result in experiment [15] is “inactive”. Besides, the result in experiment [4], in experiment [17], in [5], in experiment [7], in experiment [9] and in [13] was inactive.

The record behind these values is PubChem BioAssay (Tox21).
